Bioassay records deposited in PubChem BioAssay by several laboratories.
The list is not random: actives were taken first. Their share in the collection is about 3.2%.
AHR act = activators of human aryl hydrocarbon receptor. P35869. AHR-responsive luciferase reporter cells, luminescence. activation, % at 5 µM. actives 2.5% (n = 320,000); in the data active = activation above about 47%
A3G deaminase = inhibitors of human APOBEC3G DNA deaminase. Q9HC16. actives 0.28% (n = 330,000). inhibition, % at 20 µM. recombinant A3G, ssDNA deamination FAM/TAMRA fluorescence;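 active = inhibition of at least 40% at 20 µM, with no more than 30% in the related APOBEC3A deaminase screen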
Target sequence (Q9HC16 whole entry, looked up): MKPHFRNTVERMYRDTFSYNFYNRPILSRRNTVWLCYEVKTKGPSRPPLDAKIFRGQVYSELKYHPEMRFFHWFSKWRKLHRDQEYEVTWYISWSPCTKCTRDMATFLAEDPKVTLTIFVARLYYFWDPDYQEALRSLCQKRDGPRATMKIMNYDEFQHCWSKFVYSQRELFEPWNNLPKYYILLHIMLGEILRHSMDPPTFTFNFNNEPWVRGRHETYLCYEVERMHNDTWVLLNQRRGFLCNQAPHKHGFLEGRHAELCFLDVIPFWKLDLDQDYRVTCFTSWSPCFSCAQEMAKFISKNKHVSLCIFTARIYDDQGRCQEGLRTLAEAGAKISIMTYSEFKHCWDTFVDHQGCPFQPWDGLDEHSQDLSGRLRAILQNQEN
NTR1 ag = agonists of human neurotensin receptor NTR1; NTR1-U2OS beta-arrestin-GFP spot imaging, agonist mode; activation, % at 20 µM; actives 0.17% (n = 330,000); AID 493036;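 active = activation at or above 40% of the spot to cytoplasm intensity ratio, with at least 20 cells analyzed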
A3A deaminase = blocks human APOBEC3A ssDNA deamination; P31941; recombinant A3A, FAM/TAMRA ssDNA deamination fluorescence; inhibition, % at 20 µM; actives 0.41% (n = 330,000);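 active = at least 40% inhibition at 20 µM here, with at most 30% in a related deaminase screen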
Target sequence (P31941 whole entry, looked up): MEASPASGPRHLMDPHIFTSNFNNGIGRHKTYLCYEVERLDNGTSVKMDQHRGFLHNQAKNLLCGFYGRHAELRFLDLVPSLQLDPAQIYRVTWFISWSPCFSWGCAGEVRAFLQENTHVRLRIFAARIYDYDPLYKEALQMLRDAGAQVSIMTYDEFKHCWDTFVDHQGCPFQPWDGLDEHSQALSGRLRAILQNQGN
AHR act cf = human AHR activation, confirmation | shares compounds with AHR act | human cells, AHR-responsive luciferase reporter, luminescence | activation, % at 9 µM | actives 87% (n = 2,300) | AID 2845; in the data active = activation above about 49%;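 also: HepG2 hepatoma cells carrying a DRE-driven firefly luciferase reporter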
PXR act counter = counter-screen for AHR activators: human PXR activators | shares compounds with AHR act | activation, % at 11.6 µM | cell-based PXR reporter, luciferase luminescence | actives 88% (n = 2,300) | AID 434939; in the data active = activation above about 11%;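 also: human hepatoma DPX-2 cells expressing full-length human PXR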
Each line names hits and unclear results; the compound was inactive in the other large screens (follow-up assays come after a bar, where shown).

COc1ccc(C2CC(C)=C(C#N)S(=O)(=O)C2C#N)cc1 (configuration not stated)	none
Cc1ccc(OC(F)F)c(NC(=O)Nc2ccc3c(c2)OCO3)c1	AHR act 82 | AHR act cf 75 | PXR act counter 47
Cc1ccc(C(=O)N/N=C/c2ccc3c(c2)OCO3)o1	AHR act 141.9 | AHR act cf 98.1 | PXR act counter 21.3
C/C(=N/N1CCN(Cc2cccc3ccccc23)CC1)c1ccco1	none
COC(=O)/C(=C(O)\C=C\c1ccccc1[N+](=O)[O-])c1nc2ccccc2[nH]1	AHR act 92.2 | AHR act cf 113.1 | PXR act counter 46.6
O=C(O)C1(c2ccccc2)CCN(S(=O)(=O)c2cccc(Cl)c2)CC1	none
COc1ccc(Nc2cc(C)nc(N3CCOCC3)n2)cc1	none
CC(C)(C)c1ccc(C(=O)N/C(N)=N/c2nc3ccccc3o2)cc1	none
O=C1c2ccccc2C(=O)N1CCc1ccccn1	AHR act 99 | AHR act cf 100 | PXR act counter 10
Cc1cc(C(=O)Nn2c(-c3ccc(Br)cc3)nc3ccccc3c2=O)ccc1[N+](=O)[O-]	AHR act 83.5 | AHR act cf 47.5 | PXR act counter 48.9
Cc1ccc(NC(=S)Nc2cc(-c3ccccc3)[nH]n2)cc1Cl	AHR act 94 | AHR act cf 103 | PXR act counter 37
O=C(N/N=C/c1c[nH]c2ccccc12)c1cccc(Cl)c1	AHR act 52
COc1cc2c(cc1NC(=O)C(C)OC(=O)/C=C/c1ccc(OC(F)F)cc1)oc1ccccc12 (configuration not stated)	AHR act 144 | AHR act cf 107 | PXR act counter 30
Cc1ccc2nc3c(cc2c1)c(NC(=O)c1cccnc1)nn3C	AHR act 107 | AHR act cf 118 | PXR act counter 25
S=c1[nH]nc(CCCc2n[nH]c(=S)o2)o1	none
COc1ccccc1NC(=O)c1ccc2[nH]c(C)c(C)c2c1	AHR act 113 | AHR act cf 133 | PXR act counter 69
CCc1cc(=O)oc2cc3occ(C)c3cc12	none
O=C(Nc1ccc2c(c1)OCO2)c1cc(-c2ccncc2)nc2ccccc12	AHR act 94 | AHR act cf 95 | PXR act counter 35
COc1ccc(OC)c(NC(=O)C(C)Oc2ccc(Br)cc2)c1 (configuration not stated)	none
O=C(/C=C\c1ccccc1)Nc1nccs1	AHR act 111 | AHR act cf 73 | PXR act counter 21
C=CCNC(=S)N/N=C/c1cn(C)c2ccccc12	AHR act 95.4 | AHR act cf 74.5 | PXR act counter 166.7
CN1C(=O)/C(=C/c2ccccc2OCc2ccccc2)NC1=S	AHR act 90.5 | AHR act cf 64.0 | PXR act counter 29.6
Cc1ccc(C(=O)NC(C)c2ccc(-n3ccnc3)cc2)c(C)c1 (configuration not stated)	none
COc1cc(NC(=O)c2ccccc2)c(OC)cc1NC(C)=O	AHR act 86 | AHR act cf 113 | PXR act counter 11
COc1ccc2nc(NC(=O)CSc3n[nH]c(N)n3)sc2c1	AHR act 94 | AHR act cf 108 | PXR act counter 22
O=C1NC(=Nc2ccccc2)/C(=C/c2ccco2)S1	AHR act 84 | AHR act cf inactive | PXR act counter 20
Cc1cccc(NC(=O)N2CCCC(CNC(=O)c3ccccc3Cl)C2)c1C (configuration not stated)	none
O=C(Nc1ccc(Br)cc1)c1cc(-c2ccncc2)nc2ccccc12	AHR act 109 | AHR act cf 97 | PXR act counter 12
COc1ccc(/C=C(/NC(=O)c2ccccc2)C(=O)N2CCOCC2)cc1OC	none
CC(=O)N1N=C2c3ccccc3CCC2C1c1ccc(F)cc1 (configuration not stated)	AHR act 99 | AHR act cf 108 | PXR act counter 29
CC(Oc1cccc2cccnc12)C(=O)N/N=C/c1ccc2c(c1)OCO2 (configuration not stated)	none
COc1ccc(CN(CC(=O)NCc2ccco2)C(=O)CNS(=O)(=O)c2ccc(C)cc2)cc1	none
Cc1[nH]c2ccc(C(=O)Nc3ccncc3)cc2c1C	none
CC1CC(C)CN(C(=O)COC(=O)c2ccc(Cl)nc2)C1 (configuration not stated)	none (no result: AHR act)
O=C(N/N=C/C1CC2CCC1C2)c1c[nH]c2ccccc12 (configuration not stated)	AHR act 86.8 | AHR act cf inactive | PXR act counter inactive
Clc1ccc(-c2n[nH]c3c2CCC3)cc1Cl	AHR act 100 | AHR act cf 99 | PXR act counter 21
O=C(c1ccccc1)N1CCN(c2ccc([N+](=O)[O-])cc2-n2cccc2)CC1	none
Clc1cc2nc(-c3cccnc3Cl)[nH]c2cc1Cl	AHR act 112.7 | AHR act cf 108.1 | PXR act counter 44.8
C=CCn1c(O)c(N=NC(=O)CNC(=O)c2ccncc2)c2ccccc21	AHR act 99 | AHR act cf 70 | PXR act counter 43
CCc1nnc(NC(=O)c2sc3nc4c(cc3c2N)CCCCC4)s1	AHR act 123.7 | AHR act cf inactive | PXR act counter 35.7
COc1ccccc1-c1sc2cc3c(cc2c1-c1ccc2c(c1)OCO2)OCO3	AHR act 93 | AHR act cf 126 | PXR act counter 162
COc1ccc(/C=C(/NC(=O)/C=C/c2ccccc2)C(=O)NCCCCCC(=O)O)cc1	none
Nc1ncnc(Nc2ccc(F)c(Cl)c2)n1	none
O=C(CN1CCCc2ccccc21)N/N=C/c1ccccc1	AHR act 87 | AHR act cf inactive | PXR act counter 40
COc1ccccc1NC(=O)N1CCC(NC(=O)C(Cc2ccccc2F)NC(C)=O)CC1 (configuration not stated)	none
CCOC(=O)c1c(C)nsc1NCc1ccccc1	none
Cc1ccc(NC(=O)C2OCCc3ccccc32)cc1 (configuration not stated)	AHR act 117.9 | AHR act cf 103.5 | PXR act counter 63.6
CCCCNC(=S)N(C)/N=C/c1ccc(F)cc1	none
COc1ccccc1N/C(=N/S(=O)(=O)c1ccc(Cl)cc1)c1ccccc1	none
Cn1c(-c2ccc3ccccc3n2)nc2cnccc21	AHR act 89 | AHR act cf 119 | PXR act counter 23
O=C(c1ccc(Oc2cc(Cl)cc(Cl)c2)o1)N1CCCCC1	none
O=C1c2ccccc2NC(c2ccc3c(c2)OCO3)N1O (configuration not stated)	AHR act 122 | AHR act cf 133 | PXR act counter 25
N/C(=N\OC(=O)c1cccc2ccccc12)c1cccnc1	AHR act 85 | AHR act cf 55 | PXR act counter 15
O=c1c(-c2ccc(Cl)cc2)cnc2n1CCS2	AHR act 116 | AHR act cf 131 | PXR act counter 53
CCN(CC)CC(=O)Nc1c2c(nc3ccccc13)N(C)CC2	none
N/C(=N\c1nc2ccccc2o1)NC(=O)c1ccc(F)cc1	AHR act 83 | AHR act cf 145 | PXR act counter 30
COCCCNC(=O)c1sc2ncnc(N3CCc4ccccc4C3)c2c1C	AHR act 100 | AHR act cf 82 | PXR act counter 20
C=C(C)CNC(=S)N/N=C/c1ccc(N2CCOCC2)cc1	none
